39 compounds from PubChem BioAssay can be followed below.

The other results are listed elsewhere or left out. Active and inactive are the calls of the source.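 Rule for the calls, unless noted: active = dye signal at least 3 control SD above or below untreated wells in both duplicates, raw fluorescence within 3, either direction; inactive = the rest.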

Chain of Inward rectifier potassium channel 2 (Mus musculus) (P35561 whole entry, looked up): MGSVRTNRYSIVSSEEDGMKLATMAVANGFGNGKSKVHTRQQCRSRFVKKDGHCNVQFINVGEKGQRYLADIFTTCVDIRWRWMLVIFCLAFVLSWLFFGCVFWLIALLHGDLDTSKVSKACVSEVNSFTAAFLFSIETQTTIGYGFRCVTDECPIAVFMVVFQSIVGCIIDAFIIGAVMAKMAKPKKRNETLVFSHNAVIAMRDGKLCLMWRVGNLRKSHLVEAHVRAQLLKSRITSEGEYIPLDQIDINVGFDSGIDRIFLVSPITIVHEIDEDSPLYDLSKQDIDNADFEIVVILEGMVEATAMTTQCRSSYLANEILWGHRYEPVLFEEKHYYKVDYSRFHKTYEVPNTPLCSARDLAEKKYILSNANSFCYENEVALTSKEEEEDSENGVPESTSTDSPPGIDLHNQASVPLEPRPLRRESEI

One experiment has as its target Inward rectifier potassium channel 2 (Mus musculus) (UniProt P35561). The experiment in a line: mouse Kir2.1 channel blockers, retest, confirmation, cell-based, FluxOR thallium flux, duplicate (AID 2032;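 active = Primary-screen hit whose thallium flux fell at least 3 control SD below untreated wells in both duplicates, with normal baseline fluorescence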). The following applies: Kir2.1-expressing cells, FluxOR thallium flux fluorescence, at 10 µM; hits give low values.
As for `O=C(NCc1ccc2c(c1)OCO2)c1ccc(Cl)s1`, the compound was classed as inactive. On to `Cc1[nH][nH]c(=O)c1C(c1ccc(-c2ccc(Cl)cc2)o1)c1c(C)[nH][nH]c1=O`, for which the compound was classed as inactive. In the case of `CCn1c(=S)[nH]c2sc3c(c2c1=O)CCCCC3`, the compound was called inactive. As for `CCn1c2ccccc2c2cc(NC(=O)CNC)ccc21`, the Tl flux remaining, % of negative control (hits give low values) is 44% (active).

For the compound `CCC1(C)Cc2c(sc3nnn(CC(=O)Nc4ccc(Cl)cc4)c(=O)c23)CO1` (centres undefined), the outcome was inactive. `N#Cc1c(-c2ccccc2)nc(SCc2cccc(C(F)(F)F)c2)[nH]c1=O`: the compound was called inactive. Consider `CC(=O)N(C1=C(Cl)C(=O)c2ccccc2C1=O)c1ccc(C(=O)O)cc1`, for which the outcome was inactive.

With `CCOC(=O)c1sc(=S)n2c1[nH]c(=O)c1ccc(C(=O)OC)cc12`, the compound was called inactive. Turning to `CCc1ccc(-c2nn(-c3ccccc3)cc2CSC(=N)N)cc1`, the Tl flux remaining, % of negative control (hits give low values) is 33.5% (active).

For `N=c1c2c(-c3ccccc3)c(-c3ccccc3)n(Cc3ccccc3)c2ncn1CCCO`, the Tl flux remaining, % of negative control (hits give low values) is 37% (active). Take `CCOC(=O)c1c(NC(=S)NC)sc2c1CCCC2`: the result was inactive. Consider `Cc1ccc(/C=N/NC(=O)c2cc3ccccc3cc2O)o1`, for which the result was inactive.

Take `CCN(CC(=O)NC(=O)NCc1ccccc1)Cc1nc2ccccc2c(=O)[nH]1`: the call was inactive. For the compound `CSc1nnc(NC(=O)c2nc(S(=O)(=O)Cc3ccc(C)cc3)ncc2Cl)s1`, the compound was called inactive. As to `FC(F)(F)c1cccc(NC(=S)Nc2cccc(Cl)c2)c1`, the compound was classed as inactive.

For `CCc1ccc(NC(=O)C(=O)NNC(=O)c2cccs2)cc1`, the compound was classed as inactive. Consider `CCn1cc(CN2CCC(C(=O)Nc3cccc(-c4cccc(Cl)c4)c3)CC2)cn1`, for which the Tl flux remaining, % of negative control (hits give low values) is 55% (active).

For `Cc1[nH]n(-c2cccc(Cl)c2)c(=O)c1/C=N/n1c(C)nc2ccccc2c1=O`, the outcome was inactive. In the case of `CC1=C/C(=N\OS(=O)(=O)c2ccccc2)C=CC1=O`, the outcome was inactive.

On to `O=C(NCc1ccc2c(c1)OCO2)C12CC3CC(CC(C3)C1)C2`, for which the call was inactive.

Tested on in the next experiment: not listed separately
Put plainly: nonspecific thallium flux effects in parental HEK293 cells, confirmation, counter-screen for Kir2.1 inhibitor project, cell-based, FluxOR thallium flux, duplicate, single concentration (AID 2105).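 For FluxOR signal as % of negative control (100 = no effect): percent is based on the flux ratio of peak minus minimum fluorescence over baseline F0.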 The following applies: FluxOR thallium flux fluorescence, at 10 µM; 0% = unstimulated blank wells. (A counterscreen serves to expose hits that act by an unwanted route or on another target.)
Turning to `CC(NC(=O)Nc1ccccc1)c1ccccc1` (centres undefined), the outcome was inactive. `CCCc1nc2sc3c(c2c(=O)n1NC(=O)CCCl)CCCC3`: the result was inactive. As to `Cc1cccc(NC(=O)c2nc(S(=O)(=O)Cc3ccccc3)ncc2Cl)c1`, the outcome was inactive. As for `CCC1(C)Cc2c(sc3[nH]c(=S)n(Cc4ccccc4)c(=O)c23)CO1` (centres undefined), the FluxOR signal as % of negative control (100 = no effect) was 527% (active). On to `CCCCNC(=O)Nc1c(C)cc(SC#N)cc1C`, for which the outcome was inactive. As for `O=C(NC(Nc1nc2ccc([N+](=O)[O-])cc2s1)(C(F)(F)F)C(F)(F)F)c1ccccc1`, the outcome was inactive. As for `COc1cccc(NC(=O)C2C(c3ccccc3)C2(Cl)Cl)c1` (centres undefined), the result was inactive. With `Cc1cccc(NC(=S)NC(=O)c2ccc(Br)o2)c1`, the FluxOR signal as % of negative control (100 = no effect) is 170% (active). Take `O=C(Nc1ccc(Oc2ccccc2)cc1)c1ccco1`: the result was inactive. Consider `S=C(NCc1ccc(Cl)cc1)NC12CC3CC(CC(C3)C1)C2`, for which the outcome was inactive. With `CS(=O)(=O)c1sc(C(=O)NC(=S)Nc2ccc(OC(F)(F)F)cc2)c2c1C=CCC2`, the outcome was inactive. As to `COc1ccc(C(=O)Nc2ncc3c(n2)-c2ccccc2CC3)cc1`, the result was inactive.

For `Oc1c(Cl)cc(Cl)cc1/C=N/c1ncn[nH]1`, the result was inactive. With `Cc1ccc2nc(C)c3c(c2c1)N(c1ccccc1)CC3`, the result was inactive. With `CCn1c(O)c(N=NC2=NC(=O)CS2)c2cc(C)ccc21`, the FluxOR signal as % of negative control (100 = no effect) is 160% (active). For the compound `Cc1ccc(S(=O)(=O)N2CCN(C(=O)COC(=O)c3c(C)cc(C)cc3C)CC2)c(C)c1`, the result was inactive. In the case of `Cc1cc2oc3ccc(NCCC4CCCN4C)cc3c(=O)c2cc1C` (centres undefined), the FluxOR signal as % of negative control (100 = no effect) was 67.5% (active). Take `O=C(NNC1=C(C(=O)C(F)(F)F)CCC1)c1ccncc1`: the outcome was inactive. `CC(NC(=O)Nc1cccc([N+](=O)[O-])c1)c1ccc2c(c1)OCO2` (centres undefined): the result was inactive. For `O=C(NCc1ccc2c(c1)OCO2)c1ccc(Cl)s1`, the outcome was inactive. As for `Cc1[nH][nH]c(=O)c1C(c1ccc(-c2ccc(Cl)cc2)o1)c1c(C)[nH][nH]c1=O`, the outcome was inactive. As to `CCn1c(=S)[nH]c2sc3c(c2c1=O)CCCCC3`, the FluxOR signal as % of negative control (100 = no effect) is 402% (active). With `CCn1c2ccccc2c2cc(NC(=O)CNC)ccc21`, the outcome was inactive. As to `CCC1(C)Cc2c(sc3nnn(CC(=O)Nc4ccc(Cl)cc4)c(=O)c23)CO1` (centres undefined), the result was inactive.

As for `N#Cc1c(-c2ccccc2)nc(SCc2cccc(C(F)(F)F)c2)[nH]c1=O`, the FluxOR signal as % of negative control (100 = no effect) is 58% (active).

`CC(=O)N(C1=C(Cl)C(=O)c2ccccc2C1=O)c1ccc(C(=O)O)cc1`: the result was inactive.

`CCOC(=O)c1sc(=S)n2c1[nH]c(=O)c1ccc(C(=O)OC)cc12`: the FluxOR signal as % of negative control (100 = no effect) was 174% (active). Take `CCc1ccc(-c2nn(-c3ccccc3)cc2CSC(=N)N)cc1`: the result was inactive. The same measure, in the same setting: the value for `N=c1c2c(-c3ccccc3)c(-c3ccccc3)n(Cc3ccccc3)c2ncn1CCCO` was “inactive”. With `CCOC(=O)c1c(NC(=S)NC)sc2c1CCCC2`, the FluxOR signal as % of negative control (100 = no effect) is 196% (active). With `Cc1ccc(/C=N/NC(=O)c2cc3ccccc3cc2O)o1`, the FluxOR signal as % of negative control (100 = no effect) is 414% (active). As for `CCN(CC(=O)NC(=O)NCc1ccccc1)Cc1nc2ccccc2c(=O)[nH]1`, the outcome was inactive. For the compound `CSc1nnc(NC(=O)c2nc(S(=O)(=O)Cc3ccc(C)cc3)ncc2Cl)s1`, the result was inactive. Turning to `FC(F)(F)c1cccc(NC(=S)Nc2cccc(Cl)c2)c1`, the outcome was inactive. `CCc1ccc(NC(=O)C(=O)NNC(=O)c2cccs2)cc1`: the FluxOR signal as % of negative control (100 = no effect) was 310% (active). As for `CCn1cc(CN2CCC(C(=O)Nc3cccc(-c4cccc(Cl)c4)c3)CC2)cn1`, the result was inactive. As for `Cc1[nH]n(-c2cccc(Cl)c2)c(=O)c1/C=N/n1c(C)nc2ccccc2c1=O`, the FluxOR signal as % of negative control (100 = no effect) is 145% (active).

As to `CC1=C/C(=N\OS(=O)(=O)c2ccccc2)C=CC1=O`, the outcome was inactive.

Regarding `O=C(NCc1ccc2c(c1)OCO2)C12CC3CC(CC(C3)C1)C2`, the result was inactive.
